About 7,900 targets were measured; listed, in parts, are those with a hit and a random draw of the rest. About 0.6% of all pairs of compound and target were hits. A number with no mark means an inactive call.
The targets below were run with C1=CC=C(C=C1)[C@H](COC2=CC3=C(C=C2)NC(=O)N3)NC(=O)C4=CC=CN(C4=O)CC5=CC(=C(C=C5)F)F (assay: log2 fold change, soluble protein after heating vs DMSO (PISA); higher = thermal stabilisation; K562 cells, 10 uM, 30 min; active = over 0.2 and 3.5 SD of the protein, either way, in both replicates (recomputed)).
Procedure, shortened: (§1)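 Soluble protein was quantified by TMTpro 16plex LC-MS/MS after channel sums were equalised. It was obtained as the supernatant after 21,000xg for 90 min from pooled aliquots of K562 cells (2×10^6 cells/mL, 10 μM compound, 30 min) heated for 3 min across 48°C-58°C and extracted in PBS with 0.5% NP-40 at 4°C. Thermal stability values are relative to control samples and come from duplicates. They are given as log2 fold changes.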

Sequence of UniProt Q99961 (Q99961 whole entry, looked up): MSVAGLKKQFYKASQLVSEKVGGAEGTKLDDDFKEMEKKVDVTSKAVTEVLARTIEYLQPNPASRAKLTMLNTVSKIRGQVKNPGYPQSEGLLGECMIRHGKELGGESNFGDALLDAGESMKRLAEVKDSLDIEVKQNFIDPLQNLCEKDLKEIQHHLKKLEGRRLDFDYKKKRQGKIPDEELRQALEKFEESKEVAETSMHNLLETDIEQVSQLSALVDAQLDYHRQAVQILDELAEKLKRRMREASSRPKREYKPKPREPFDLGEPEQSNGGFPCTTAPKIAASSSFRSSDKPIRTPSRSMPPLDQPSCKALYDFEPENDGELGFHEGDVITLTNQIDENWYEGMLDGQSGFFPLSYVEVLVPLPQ
Sequence of UniProt Q5VTB9 (Q5VTB9 whole entry, looked up): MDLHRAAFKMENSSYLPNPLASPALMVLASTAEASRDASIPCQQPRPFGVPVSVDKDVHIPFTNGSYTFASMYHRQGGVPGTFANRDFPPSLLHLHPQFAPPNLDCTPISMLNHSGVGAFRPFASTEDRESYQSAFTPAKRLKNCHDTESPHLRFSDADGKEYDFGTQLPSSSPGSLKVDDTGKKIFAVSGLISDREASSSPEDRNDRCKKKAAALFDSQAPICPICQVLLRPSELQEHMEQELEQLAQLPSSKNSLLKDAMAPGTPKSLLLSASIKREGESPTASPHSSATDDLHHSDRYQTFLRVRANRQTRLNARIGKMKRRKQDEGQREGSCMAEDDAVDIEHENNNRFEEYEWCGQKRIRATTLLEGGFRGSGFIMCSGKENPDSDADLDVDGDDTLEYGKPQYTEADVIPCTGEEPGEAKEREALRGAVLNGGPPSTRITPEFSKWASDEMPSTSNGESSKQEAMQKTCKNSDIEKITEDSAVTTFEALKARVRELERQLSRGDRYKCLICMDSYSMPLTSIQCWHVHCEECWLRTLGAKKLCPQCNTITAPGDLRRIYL
Sequence of UniProt P51151 (P51151 whole entry, looked up): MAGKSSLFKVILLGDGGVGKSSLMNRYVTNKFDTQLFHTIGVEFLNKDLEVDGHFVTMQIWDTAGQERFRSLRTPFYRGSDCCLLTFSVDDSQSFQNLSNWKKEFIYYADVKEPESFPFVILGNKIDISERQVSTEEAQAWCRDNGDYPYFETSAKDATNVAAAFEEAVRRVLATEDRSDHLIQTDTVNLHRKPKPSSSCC
Sequence of UniProt Q9H2X9 (Q9H2X9 whole entry, looked up): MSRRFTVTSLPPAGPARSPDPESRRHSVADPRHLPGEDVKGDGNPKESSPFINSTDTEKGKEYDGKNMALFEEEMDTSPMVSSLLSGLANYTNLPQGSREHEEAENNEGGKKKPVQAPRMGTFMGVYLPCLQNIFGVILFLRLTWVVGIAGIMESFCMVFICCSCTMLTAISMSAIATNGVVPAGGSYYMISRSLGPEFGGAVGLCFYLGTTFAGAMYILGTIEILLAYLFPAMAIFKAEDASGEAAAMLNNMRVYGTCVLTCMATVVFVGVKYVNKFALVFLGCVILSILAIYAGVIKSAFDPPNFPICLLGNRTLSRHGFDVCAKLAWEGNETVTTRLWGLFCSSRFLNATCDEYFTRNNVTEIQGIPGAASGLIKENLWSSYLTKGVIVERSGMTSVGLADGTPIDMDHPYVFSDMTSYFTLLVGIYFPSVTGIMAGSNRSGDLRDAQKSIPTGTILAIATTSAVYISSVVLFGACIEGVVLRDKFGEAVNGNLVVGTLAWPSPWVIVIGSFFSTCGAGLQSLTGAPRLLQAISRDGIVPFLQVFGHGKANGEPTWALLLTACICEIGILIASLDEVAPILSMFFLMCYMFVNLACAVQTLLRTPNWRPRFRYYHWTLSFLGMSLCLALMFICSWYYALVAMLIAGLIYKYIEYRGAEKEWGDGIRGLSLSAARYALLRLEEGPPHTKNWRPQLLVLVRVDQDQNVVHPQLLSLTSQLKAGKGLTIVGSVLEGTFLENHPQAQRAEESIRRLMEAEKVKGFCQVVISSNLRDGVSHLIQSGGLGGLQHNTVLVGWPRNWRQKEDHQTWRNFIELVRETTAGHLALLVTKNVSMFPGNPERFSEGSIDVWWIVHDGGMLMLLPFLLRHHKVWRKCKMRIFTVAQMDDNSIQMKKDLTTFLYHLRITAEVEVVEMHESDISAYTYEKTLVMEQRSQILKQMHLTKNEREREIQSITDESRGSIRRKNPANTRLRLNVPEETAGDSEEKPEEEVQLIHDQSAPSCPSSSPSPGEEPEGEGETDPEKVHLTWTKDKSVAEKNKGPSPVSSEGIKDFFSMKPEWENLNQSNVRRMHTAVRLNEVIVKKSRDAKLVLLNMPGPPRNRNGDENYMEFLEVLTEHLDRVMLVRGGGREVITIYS
Sequence of UniProt O00767 (O00767 whole entry, looked up): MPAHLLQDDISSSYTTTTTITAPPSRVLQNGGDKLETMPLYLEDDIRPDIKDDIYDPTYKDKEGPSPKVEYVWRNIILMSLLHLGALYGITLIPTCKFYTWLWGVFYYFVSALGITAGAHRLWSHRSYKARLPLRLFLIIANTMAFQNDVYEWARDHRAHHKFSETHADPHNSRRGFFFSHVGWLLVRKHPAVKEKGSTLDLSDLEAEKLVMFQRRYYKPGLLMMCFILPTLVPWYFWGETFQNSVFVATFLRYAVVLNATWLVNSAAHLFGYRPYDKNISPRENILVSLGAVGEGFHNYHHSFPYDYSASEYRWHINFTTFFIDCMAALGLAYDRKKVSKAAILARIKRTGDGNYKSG
Sequence of UniProt Q9Y3L5 (Q9Y3L5 whole entry, looked up): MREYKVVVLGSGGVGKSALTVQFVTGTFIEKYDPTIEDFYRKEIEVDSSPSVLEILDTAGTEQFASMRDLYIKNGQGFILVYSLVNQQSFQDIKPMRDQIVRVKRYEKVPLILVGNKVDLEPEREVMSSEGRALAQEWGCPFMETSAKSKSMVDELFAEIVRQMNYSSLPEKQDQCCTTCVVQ
Sequence of UniProt Q96GF1 (Q96GF1 whole entry, looked up): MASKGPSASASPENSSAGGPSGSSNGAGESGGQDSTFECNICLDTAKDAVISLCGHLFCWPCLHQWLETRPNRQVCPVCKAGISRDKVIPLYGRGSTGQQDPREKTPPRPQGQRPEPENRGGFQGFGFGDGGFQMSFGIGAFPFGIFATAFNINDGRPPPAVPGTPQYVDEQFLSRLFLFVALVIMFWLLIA
Sequence of UniProt Q96EE3 (Q96EE3 whole entry, looked up): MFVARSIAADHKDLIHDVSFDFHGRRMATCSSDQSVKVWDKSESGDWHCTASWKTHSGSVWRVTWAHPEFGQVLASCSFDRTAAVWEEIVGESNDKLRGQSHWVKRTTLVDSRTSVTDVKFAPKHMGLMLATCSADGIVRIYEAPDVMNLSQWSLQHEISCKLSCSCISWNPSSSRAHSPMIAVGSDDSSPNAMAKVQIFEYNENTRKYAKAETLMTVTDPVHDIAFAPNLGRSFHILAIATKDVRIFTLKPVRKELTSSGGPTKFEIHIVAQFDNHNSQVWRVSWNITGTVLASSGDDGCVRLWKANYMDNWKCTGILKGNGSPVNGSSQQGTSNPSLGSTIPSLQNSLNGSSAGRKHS
Sequence of UniProt Q8WWV3 (Q8WWV3 whole entry, looked up): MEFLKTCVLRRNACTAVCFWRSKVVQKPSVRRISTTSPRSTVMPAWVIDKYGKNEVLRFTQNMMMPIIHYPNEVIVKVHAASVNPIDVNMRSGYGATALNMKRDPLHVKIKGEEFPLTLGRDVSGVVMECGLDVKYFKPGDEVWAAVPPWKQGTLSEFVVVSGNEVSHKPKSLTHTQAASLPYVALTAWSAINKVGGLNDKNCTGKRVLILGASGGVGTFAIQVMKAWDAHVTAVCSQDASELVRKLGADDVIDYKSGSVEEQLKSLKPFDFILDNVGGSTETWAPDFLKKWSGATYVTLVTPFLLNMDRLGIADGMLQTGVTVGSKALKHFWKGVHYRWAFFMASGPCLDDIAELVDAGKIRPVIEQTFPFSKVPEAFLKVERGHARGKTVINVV
Sequence of UniProt Q9NTJ5 (Q9NTJ5 whole entry, looked up): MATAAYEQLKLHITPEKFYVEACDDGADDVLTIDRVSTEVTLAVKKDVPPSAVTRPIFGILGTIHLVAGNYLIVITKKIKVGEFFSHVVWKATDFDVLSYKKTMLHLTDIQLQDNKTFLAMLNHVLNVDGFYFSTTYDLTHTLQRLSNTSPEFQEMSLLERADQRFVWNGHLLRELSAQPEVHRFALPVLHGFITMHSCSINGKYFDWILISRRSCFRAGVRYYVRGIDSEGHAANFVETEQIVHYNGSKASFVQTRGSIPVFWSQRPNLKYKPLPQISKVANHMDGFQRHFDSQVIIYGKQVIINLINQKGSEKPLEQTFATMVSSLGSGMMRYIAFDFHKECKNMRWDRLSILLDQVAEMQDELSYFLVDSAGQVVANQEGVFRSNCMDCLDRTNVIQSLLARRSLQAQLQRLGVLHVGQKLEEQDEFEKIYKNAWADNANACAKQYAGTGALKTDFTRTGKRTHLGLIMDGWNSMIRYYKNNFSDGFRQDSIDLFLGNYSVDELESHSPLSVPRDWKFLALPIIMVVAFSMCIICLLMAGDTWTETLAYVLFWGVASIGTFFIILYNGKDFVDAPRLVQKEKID
Sequence of UniProt Q9BWF3 (Q9BWF3 whole entry, looked up): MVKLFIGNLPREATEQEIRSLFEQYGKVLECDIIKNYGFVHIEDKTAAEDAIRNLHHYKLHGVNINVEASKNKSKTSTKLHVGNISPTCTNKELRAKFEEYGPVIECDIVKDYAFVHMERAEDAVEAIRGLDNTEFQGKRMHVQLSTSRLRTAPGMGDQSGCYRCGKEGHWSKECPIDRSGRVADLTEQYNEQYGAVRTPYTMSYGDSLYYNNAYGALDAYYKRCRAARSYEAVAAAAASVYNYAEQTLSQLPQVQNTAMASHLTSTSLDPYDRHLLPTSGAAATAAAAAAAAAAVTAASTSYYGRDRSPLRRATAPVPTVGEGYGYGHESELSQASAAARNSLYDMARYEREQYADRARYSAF
Sequence of UniProt P62070 (P62070 whole entry, looked up): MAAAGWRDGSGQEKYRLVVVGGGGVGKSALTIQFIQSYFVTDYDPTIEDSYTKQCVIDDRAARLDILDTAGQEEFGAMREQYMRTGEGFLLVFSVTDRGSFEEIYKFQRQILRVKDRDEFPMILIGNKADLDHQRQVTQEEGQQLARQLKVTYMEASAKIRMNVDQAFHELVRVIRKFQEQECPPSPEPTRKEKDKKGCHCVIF

| Target | log2 fold change |
| --- | --- |
| RNF185 (UniProt Q96GF1) | -0.157 |
| RPS19 (UniProt P39019) | 0.108 |
| ROCK1 (UniProt Q13464) | -0.017 |
| SCAF8 isoform 2 (UniProt Q9UPN6) | -0.072 |
| SACM1L (UniProt Q9NTJ5) | 0 |
| SCPEP1 (UniProt Q9HB40) | 0.006 |
| RPS21 (UniProt P63220) | -0.008 |
| SFXN5 (UniProt Q8TD22) | -0.079 |
| RBM4 (UniProt Q9BWF3) | -0.029 |
| RNASET2 (UniProt O00584) | 0.037 |
| SHCBP1 (UniProt Q8NEM2) | 0.018 |
| RBM25 (UniProt P49756) | -0.025 |
| SEPTIN5 (UniProt Q99719) | -0.021 |
| RNPEP (UniProt Q9H4A4) | -0.043 |
| SH3GLB2 (UniProt Q9NR46) | -0.029 |
| SCD (UniProt O00767) | 0.011 |
| SEH1L isoform 1 (UniProt Q96EE3) | -0.003 |
| RAD50 isoform 2 (UniProt Q92878) | -0.006 |
| RALGPS2 (UniProt Q86X27) | -0.069 |
| SIRT2 (UniProt Q8IXJ6) | -0.075 |

| Target | log2 fold change |
| --- | --- |
| SLC1A5 (UniProt Q15758) | -0.003 |
| SDCBP (UniProt O00560) | 0.029 |
| RTN4IP1 (UniProt Q8WWV3) | 0 |
| RUFY1 (UniProt Q96T51) | -0.006 |
| RAB9A (UniProt P51151) | 0.024 |
| RAC3 (UniProt P60763) | -0.006 |
| SLC12A5 (UniProt Q9H2X9) | 0.102 |
| SH3GL1 (UniProt Q99961) | -0.073 |
| RBM27 (UniProt Q9P2N5) | -0.015 |
| RPS14 (UniProt P62263) | 0.041 |
| RPS6KA2 isoform 2 (UniProt Q15349) | -0.016 |
| RIOK3 (UniProt O14730) | -0.015 |
| SIDT2 isoform 2 (UniProt Q8NBJ9) | -0.005 |
| RRAS2 isoform 4 (UniProt P62070) | 0.045 |
| RAB3IL1 (UniProt E9PK89) | 0.05 |
| RAP2C (UniProt Q9Y3L5) | 0 |
| RAD50, A0A494C0Y7 | -0.1 |
| RNF220 (UniProt Q5VTB9) | 0.004 |
| RIPK1 (UniProt Q13546) | -0.058 |
| RPS13 (UniProt P62277) | 0.142 |

What follows are targets tested with CC1=C(SC2=C1C(=N[C@H](C3=NN=C(N32)C)CC(=O)N)C4=CC=C(C=C4)Cl)C in the same assay as above.
Procedure, shortened: as §1

| Target | log2 fold change |
| --- | --- |
| RNF185 (UniProt Q96GF1) | 0 |
| RPS19 (UniProt P39019) | -0.158 |
| ROCK1 (UniProt Q13464) | 0.027 |
| SCAF8 isoform 2 (UniProt Q9UPN6) | 0.099 |
| SACM1L (UniProt Q9NTJ5) | 0.048 |
| SCPEP1 (UniProt Q9HB40) | -0.006 |
| RPS21 (UniProt P63220) | -0.047 |
| SFXN5 (UniProt Q8TD22) | 0.024 |
| RBM4 (UniProt Q9BWF3) | -0.074 |
| RNASET2 (UniProt O00584) | -0.038 |
| SHCBP1 (UniProt Q8NEM2) | -0.176 |
| RBM25 (UniProt P49756) | 0 |
| SEPTIN5 (UniProt Q99719) | 0.069 |
| RNPEP (UniProt Q9H4A4) | 0.05 |
| SH3GLB2 (UniProt Q9NR46) | 0.064 |
| SCD (UniProt O00767) | -0.019 |
| SEH1L isoform 1 (UniProt Q96EE3) | 0.06 |
| RAD50 isoform 2 (UniProt Q92878) | 0.017 |
| RALGPS2 (UniProt Q86X27) | 0.073 |
| SIRT2 (UniProt Q8IXJ6) | 0.107 |

| Target | log2 fold change |
| --- | --- |
| SLC1A5 (UniProt Q15758) | 0.035 |
| SDCBP (UniProt O00560) | -0.031 |
| RTN4IP1 (UniProt Q8WWV3) | 0.07 |
| RUFY1 (UniProt Q96T51) | -0.029 |
| RAB9A (UniProt P51151) | 0.088 |
| RAC3 (UniProt P60763) | 0.028 |
| SLC12A5 (UniProt Q9H2X9) | 0.099 |
| SH3GL1 (UniProt Q99961) | 0 |
| RBM27 (UniProt Q9P2N5) | 0.005 |
| RPS14 (UniProt P62263) | -0.162 |
| RPS6KA2 isoform 2 (UniProt Q15349) | 0.045 |
| RIOK3 (UniProt O14730) | -0.008 |
| SIDT2 isoform 2 (UniProt Q8NBJ9) | -0.005 |
| RRAS2 isoform 4 (UniProt P62070) | -0.017 |
| RAB3IL1 (UniProt E9PK89) | 0.259 |
| RAP2C (UniProt Q9Y3L5) | 0.055 |
| RAD50, A0A494C0Y7 | -0.003 |
| RNF220 (UniProt Q5VTB9) | 0.072 |
| RIPK1 (UniProt Q13546) | -0.134 |
| RPS13 (UniProt P62277) | -0.234 |

Source: the supplement of paper PMC10849652
